Assay results reported in PubChem BioAssay AID1508600 (Functional Genomics Laboratory (NCATS/FGL), 2020).
Among all 53,000 sequences or so, about 3,700 (7%) were called active.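 How the source made its calls: active means gene knockdowns whose robust z-score for IL-1 alpha signal is at least 2 or at most -2, so actives lie on both sides; inactive means the rest.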 The entries come from a sample that favours actives as a whole.

experiment: Components of the Cytosolic LPS Sensing Pathway: Gene Identification via Genome-wide siRNA Screen; conditions: RAW264.7 macrophages, IL-1a HTRF, actives lie on both sides, screened at 100 nM (by protocol), cells primed 5 h with Pam3CSK4 first;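 further: robust z of the log signal after scaling to non-targeting control siRNA wells of the plate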
How it was run: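 Knockdown: 100 nM siRNA, 48h, RAW264.7. Stimulation: Pam3CSK4 5 h, then LipidA via TransIT-TKO 24 h. Output: supernatant IL-1a HTRF, negative-control-normalized, log robust z-score; viability by CellTiter-Glo.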

z-score, inactive:
CGUACUCUUUCUUUAAUCCTT against Umod -0.622
GGCUUUCACCUUAAUUGAUTT against Fntb -0.296
GGCACAACUGAUUUUGAAATT against Ifngr2 -0.362
GGAGUAGAAGAAGAGGAGUTT against Mrpl50 0.946
GCAACGCAGUACUCUACCCTT against Tns2 0.557
GCGUUUCACGUACCUUCCUTT against Nfatc1 1.22
GGCCUGAAGACAGACAUGATT against C030016D13Rik -1.2
CCCAUAGCUAAUGAACCAATT against Sntg2 -0.604
CCUAAGUUCCUGAAAAUAUTT against Epha5 -0.454
GGAACACUUUAAGACCAAATT against Fmnl1 0.482
GGUCAUCUUCCUUUUUGCUTT against Olfr1501 -1
GGGUGCACUGGCUAAUAUATT against H2-Ea 1.13
GCACAGAGUCUAGUGUUUATT against Ube2j2 0.325
GGAUUUUUAGUGUUUGACATT against Rab39 -1.52
GGUGUCUCUCCAGGAUAACTT against Ctrl -0.511
GCCUGUCUCCUCAAUGCUUTT against Gm9903 -0.319
CCAUACAUAAAAAGCCGCCTT against Il1rl1 1.29
GGGAGUAAAGAAAAUGUUATT against Atxn2 -0.112
GGCCAAGACCUCAGAGAUUTT against Apoa2 -1.39
CCGAAUUCCAACCUAGAGCTT against Yipf5 -1.38
GGCACAUAGCCAUACCAGATT against Fbxw17 0.0511
CCAGGUGUAACAAAAAAGATT against Dtl 1.09
GCACAACCAAUUACGUGGCTT against Gpnmb -0.149
GGUACUACACCUUUGAUGATT against Fibp -0.497
GGUGUACAUGGACAUCAAGTT against Ppie 0.0171
GGACCUUGAGAUAUCUUUUTT against D130020L05Rik -0.361
GGAUAUUGAUUGCUUUGUUTT against Uox 1.41
CGACAAUACUCUCUUCAAGTT against Fst 0.691
GGAUUUCAUUAUCCUGUUUTT against Zfp608 -1.19
GCACACGUCCUAUAAAAAUTT against Rad54b 0.532
GGAUGUCUCAAAGUAAGAATT against Cd55b -0.124
GCCUUUACCCAAAUUAUCATT against Defb4 0.567
GGGACAUGGUCAUCACUAGTT against Clvs2 -1.71
GGAUCUCUAUAGCAUCGUGTT against Col18a1 0.249
CCUGAUGCAACACAGGUCCTT against Zbtb26 0.352
GCGGUUUCUUACCAAUAACTT against Cyp1a2 0.984
GUUGAACAAUCUUGUCCUGTT against Rps25 0.518
CCCACAGUAAAUUCAACGGTT against Gm5069 0.00754
GCUGGAAAAGUGCUGUGGGTT against Sult1c1 -0.494
GCAUAGCUAACUCAGCAUATT against Map2k2 1.09
GGUCUUCAGAUAAUCUUCCTT against Brinp1 1.91
GGCAUGAGCUAUCAGGACUTT against Efcab6 1.37
GGCAGAACACAGUUCGAUCTT against Tbcb 0.165
GGCUGAAAAAUGCUUGAUUTT against Dhdds -1.14
GCACUGCCAGAGGUUCUGUTT against U90926 -0.107
GGGAACAUGUUUUACUCUUTT against Zfp521 1.63
CUGAUCCUUCAAUUAACAUTT against Olfr202 0.0318
CCGUGGAGUAACAAGUAUGTT against Capzb -1.07
GGCUUACGAUGAAAAUAAATT against Lca5 -1.94
GCCAAGCAUAAUCUAAUGATT against Prpf4b 0.851
CGGAAAAUCCUGCCUCCCUTT against S100pbp -0.36
GCCGCUACUCUCCUCAAAATT against Card19 -0.329
GGAACUAGAAGAAAUGUUATT against Mrps9 0.768
CCUUCCCUUAAAUGGAACCTT against Slc9a1 1.63
GGAUAUCGUUGUUUCUGAGTT against Lmbr1 -1
CCAUCUUCAGCAGUGGAAATT against Rph3al -1
GCUGGAUAGCUAAAAUGAUTT against Gimap5 -0.0294
GGUUUUUGAUGAUUGCUUUTT against Slc49a4 0.221
GGAGGACCAAGAGGACAUUTT against Tbl3 0.468
GACUCAUUCUGCAAUGAAGTT against Ifna5 0.105
GCUGUUAACUAUCUGGAUATT against Prokr1 0.59
AAGCUUCAACAUCAGUUUGTT against Olfr1392 -1.54
GGUCCUUAUCGCUUGGAUGTT against Vwa8 -0.202
GCCGAUUCUCAUAUUUGACTT against Exo1 -0.742
CGUAGAUCUGGAUUGCUUUTT against Poli 1.74
GGGAGAGAUCCUCAACAGGTT against Cdk5rap1 -0.581
GGAACUGUUUCUCUUUCCUTT against Rad9a -1.45
CCUACUAACAACAAGAGCATT against Pcdhga5 0.021
GCCCUUUCGCCUAUGGUUUTT against Tedc1 0.931
GCUCCUCCAUCAGUUAGAUTT against Ube2v2 -1.06
GCUGCAUUACAAGCCCAACTT against Zfp414 -0.218
GGAUCUAUGGACGACCUUCTT against Kcnj10 -0.643
CGGACUUGUUUUUUAGUCUTT against Tnrc18 0.164
GUCUUUGGAAAUCUACUCATT against Olfr1189 -1.21
CCGUUGGAGGUAAUUAGGATT against Dot1l 0.463
GGAGUACAUGGUACACGUUTT against Fut8 1.52
GGUGGAGGAACGAAAGUUUTT against Ribc1 0.625
GCUACCUCAACAUGGAUGCTT against Pcca 1.16
CCUACGUCCAGUAGUGCAGTT against Ahdc1 1.43
CCGAGCAAAAUCUCAAAUUTT against Mdh1 1.89
GGCUACGAUCCUACAGUGGTT against Rhebl1 -0.283
CGUGGGCCUAUGCUUGUCATT against Tsc1 0.32
GGAAAUUUGCCGGCCAAAUTT against Fam83a 0.557
GGUUGUUUAUACCUGUGAUTT against Cfh -0.292
CGGUCUUUAUUACAUAAUCTT against Ptpro -0.757

z-score, active:
GGUUAGGUUGAUGAAUAAGTT against Eif4ebp2 2.46
CCUCUAGAUAGUGUUAGAGTT against Smarcd1 -2.19
GGUAGAUCAUGGCCAUCCUTT against Ntf5 2.04
GCGUGAGUCCCUAUAUGAATT against Tmem177 2.98
CGAGAUGUCCCAGAAUCAUTT against Wdr75 -2.26
GGUCAUGGCUGGAUUUCUUTT against Olfr1462 -2.42
GGAUGUUAUUCAGUUUUCATT against BC051019 2.37
GCGGUCACGUGUGAUGGAUTT against Zfp653 3.98
CCUCAUGCAGCUCAAUCUATT against Prelp -2.41
GAUGCACACGUGGGAAGACTT against Cdpf1 2.25
CCCGGAAACAACACAUUGCTT against Tyrobp 2.88
GCGUAUUCAGCUGGGAUAGTT against Marveld2 -2.42
CGCGGAGGUCUCUCUUAUUTT against Prss39 2.22
CGAAGUCUGAAACACAUGUTT against A730018C14Rik 4.13
GGUCACAUCGUCCUUACAGTT against Rps6ka4 -2.05
GGAAGCAAUGUGAGAAAUUTT against Tmem91 2.54
GCUAUGCAGAGGAGUAUGCTT against Duoxa1 3.03
GGUCAUUCCCAUUAAACAGTT against Emc8 -2.57
GCAUUCAUUGAUCAAUUCUTT against Zbtb6 2
GAGCUAAGCAAGAUGCUAGTT against Sox17 3.97
GCUUAAUAAUUUCAUCCAGTT against Brms1l 2.44
GGACCUAUUACCUCAAUGATT against Spatc1l -2.59
